Experiment [1] in a line: resazurin metabolic signal in HepG2 cells – cell-based, resazurin fluorescence, 24 h, PK04 Diversity Set, profiling panel (AID 1172). Further: test concentration not given here. The following applies: HepG2 viability, higher = more signal.
Experiment [2] is described as follows: budding yeast growth changes without added modifier – OD600, strain BY4716, 24 h, basal condition, primary screen (AID 1173). The settings on record: S. cerevisiae BY4716 growth, OD600, 24 h; higher = more signal, called active from +8 up or from −8 down.
Experiment [3] in a line: viability profiling in MM1S myeloma cells – cell-based, resazurin fluorescence, basal, 24 h, PK04 Diversity Set, profiling panel (AID 1174). Further: test concentration not given here. The settings on record: higher = more signal, called active from +8 up or from −8 down. (Alamar Blue is a resazurin reagent that responds to reducing activity.)
Experiment [4] concerns the target Dihydroorotate dehydrogenase (quinone), mitochondrial (Plasmodium falciparum (isolate 3D7)) (UniProt Q08210). The experiment is described as follows: inhibition of P. falciparum DHODH – biochemical, C-terminal His tag, absorbance 600 nm, primary screen (AID 1175).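 Further: recombinant parasite enzyme with a five histidine tag at its C terminus; test concentration not given here.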 The settings on record: PfDHODH enzyme, DCIP absorbance 600 nm; higher = more signal, called active from +8 up or from −8 down.

The nature of experiment [5]: inhibition of PAO1 biofilm formation – strain PAO1, LB-PBS medium, absorbance 600 nm, primary screen (AID 1176). Further: test concentration not given here. The following applies: P. aeruginosa PAO1 growth/biofilm, A600, 12 h; higher = more signal.
Experiment [6] can be described thus: growth modulation of vineyard yeast isolate – strain RM11-1a, OD600, basal, 24 h, primary screen (AID 1177).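 Further: cultures grown under basal conditions with no added stressor; test concentration not given here.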 The following applies: S. cerevisiae RM11-1a growth, OD600, 24 h; higher = more signal, called active from +8 up or from −8 down.
A short description of experiment [7]: growth of efflux-deficient E. coli DRC39 – strain DRC39, OD650, 24 h, E. coli filamentation inducers, primary screen (AID 1178).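 Further: growth measured as culture turbidity by optical density at 650 nm; test concentration not given here.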 The following applies: E. coli DRC39 acrAB, higher = more signal, called active from +8 up or from −8 down.
The nature of experiment [8]: growth of efflux-deficient E. coli DRC39 – strain DRC39, OD650, 48 h, E. coli filamentation inducers, primary screen (AID 1179).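 Further: screen aims at cell division blockers that make cells filament.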 The settings on record: E. coli DRC39 delta-acrAB growth, higher = more signal, called active from +8 up or from −8 down.
Experiment [9] in a line: viability profiling in RPMI8226 myeloma cells – cell-based, resazurin fluorescence, basal, 24 h, PK04 Diversity Set, profiling panel (AID 1180).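 Further: RPMI8826 multiple myeloma cell line at 5000 cells per well; test concentration not given here.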 The settings on record: higher = more signal.
For experiment [10], the target named is E3 ubiquitin-protein ligase XIAP (Homo sapiens) (UniProt P98170). Put plainly: small molecules binding XIAP protein – biophysical, small-molecule microarray, fluorescence 635 nm, primary screen (AID 1181).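 Further: score merges 667 nm emission and signal to noise over triplicate slides.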 The following applies: higher = more signal.

Active and inactive are the calls of the source. Unless noted, how the calls were made is not given here.

Chain of E3 ubiquitin-protein ligase XIAP (Homo sapiens) (P98170 whole entry, looked up): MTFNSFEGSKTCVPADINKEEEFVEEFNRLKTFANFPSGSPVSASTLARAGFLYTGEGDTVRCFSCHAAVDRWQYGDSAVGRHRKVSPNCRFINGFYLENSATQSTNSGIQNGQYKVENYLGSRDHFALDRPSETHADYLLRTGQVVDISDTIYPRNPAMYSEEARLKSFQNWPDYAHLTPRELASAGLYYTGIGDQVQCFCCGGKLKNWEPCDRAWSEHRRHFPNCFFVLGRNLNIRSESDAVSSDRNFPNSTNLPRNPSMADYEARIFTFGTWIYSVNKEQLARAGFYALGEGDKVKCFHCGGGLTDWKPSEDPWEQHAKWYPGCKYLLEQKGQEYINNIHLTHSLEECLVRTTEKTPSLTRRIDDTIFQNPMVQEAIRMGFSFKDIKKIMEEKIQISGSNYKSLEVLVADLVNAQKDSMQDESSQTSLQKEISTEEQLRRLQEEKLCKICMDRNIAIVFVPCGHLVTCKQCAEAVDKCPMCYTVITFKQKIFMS
Chain of Dihydroorotate dehydrogenase (quinone), mitochondrial (Plasmodium falciparum (isolate 3D7)) (Q08210 whole entry, looked up): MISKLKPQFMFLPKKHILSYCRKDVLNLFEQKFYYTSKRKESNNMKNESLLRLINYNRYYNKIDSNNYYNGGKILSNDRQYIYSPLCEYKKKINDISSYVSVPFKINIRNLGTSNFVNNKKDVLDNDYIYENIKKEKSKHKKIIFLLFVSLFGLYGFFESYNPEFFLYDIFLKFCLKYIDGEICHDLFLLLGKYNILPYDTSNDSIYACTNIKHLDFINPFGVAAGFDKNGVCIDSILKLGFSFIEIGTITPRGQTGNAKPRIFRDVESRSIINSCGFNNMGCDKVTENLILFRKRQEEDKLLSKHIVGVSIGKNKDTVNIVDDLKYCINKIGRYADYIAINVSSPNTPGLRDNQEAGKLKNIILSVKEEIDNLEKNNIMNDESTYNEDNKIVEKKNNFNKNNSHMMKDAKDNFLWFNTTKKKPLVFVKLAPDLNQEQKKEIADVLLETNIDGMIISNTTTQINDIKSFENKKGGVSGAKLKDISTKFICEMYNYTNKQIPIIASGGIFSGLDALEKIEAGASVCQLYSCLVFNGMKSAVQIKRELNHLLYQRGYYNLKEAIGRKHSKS

As for `CCOC(=O)[C@H](Cc1ccccc1)NC(=O)CCC1CC(OC(=O)NCc2cccc3ccccc23)CC2(CCCC(COC(=O)NCCc3ccccc3OC)O2)O1` (stereo not given in full), the z-score in [1] is 0.942; in experiment [2], -1.14 (inactive); in experiment [3] it was 0.179 (inactive); in [5], 0.86 (inactive); in [6] it was 0.166 (inactive); in [7], 0.122 (inactive). For the same compound, the results for the z-score in [8] and in [9] were 0.0971 (inactive) and 0.0498, respectively. For the same compound, the composite z-score was -0.561 (inactive) in [4] and -0.194 in experiment [10].
For the compound `COC(=O)[C@H](C)NC(=O)CCC1CC(OC(=O)NCCc2ccc(F)cc2)CC2(CCCC(COC(=O)NCCc3ccccc3OC)O2)O1` (stereo not given in full), the z-score was 0.185 in [1]; 0.292 (inactive) in experiment [2]; 0.173 (inactive) in [3]; 0.119 (inactive) in experiment [5]; 0.878 (inactive) in [6]; 0.636 (inactive) in experiment [7]. Also, the z-score in experiment [8] is -0.487 (inactive); in experiment [9], 0.833. Moreover, the composite z-score in [4] was 0.098 (inactive); in experiment [10], -0.0615.
For `COC(=O)[C@H](C)NC(=O)CCC1CC(OC(=O)NCc2cccc3ccccc23)CC2(CCCC(COC(=O)NCCc3ccccc3OC)O2)O1` (stereo not given in full), the z-score in experiment [1] was -0.0725; in experiment [2], 0.526 (inactive); in experiment [3], -0.232 (inactive); in experiment [5] it was 0.639 (inactive); in experiment [6] it was 1.61 (inactive); in experiment [7] it was 0.642 (inactive). For the same compound, the z-score in experiment [8] was -0.0569 (inactive); in [9], -0.472. Also, the composite z-score was 0.325 (inactive) in experiment [4] and 0.0932 in [10].
Consider `COC(=O)[C@H](C)NC(=O)CCC1CC(OC(=O)NCc2ccc3c(c2)OCO3)CC2(CCCC(COC(=O)NCc3ccccc3)O2)O1` (stereo not given in full), for which the z-score in experiment [1] was 1.24; in experiment [2], -0.67 (inactive); in experiment [3], -0.731 (inactive); in [5] it was 0.38 (inactive); in experiment [6], 0.479 (inactive); in [7] it was 1.03 (inactive). Moreover, the results for the z-score in [8] and in [9] were 0.32 (inactive) and 1.11, respectively. In addition, the composite z-score in experiment [4] is -0.504 (inactive); in experiment [10] it was -0.205.
With `C=CC[C@@H]1C=C[C@H](Oc2ccc(C)cc2)[C@@H](COC(=O)NCc2cccc3ccccc23)O1`, the z-score was 1.08 in [1]; -0.469 (inactive) in experiment [2]; 0.841 (inactive) in experiment [3]; 0.119 (inactive) in [5]; 0.74 (inactive) in experiment [6]; -0.899 (inactive) in experiment [7]. For the same compound, the z-score in [8] is -0.629 (inactive); in experiment [9], 0.901. Moreover, the composite z-score in [4] is 0.438 (inactive); in [10] it was -0.0559.
As for `O=C1C[C@H](c2ccccc2)[C@H](c2ccc(Br)cc2)O1`, the z-score in experiment [1] was -0.598; in [2], -8.77 (active); in experiment [3], -0.118 (inactive); in experiment [5] it was 0.605 (inactive); in experiment [6], -2.74 (inactive); in experiment [7], 0.358 (inactive). Moreover, the z-score in experiment [8] is -1.67 (inactive); in experiment [9], 0.0497. Also, the composite z-score in experiment [4] was -1.24 (inactive); in experiment [10], -0.0438.
As to `CC(C)=CCCC(C)=CCON=C1C[C@@H](O)[C@@H](O)[C@@H]2[C@@H]3C(=O)N(C4CCCCC4)C(=O)[C@@H]3CC[C@H]12`, the z-score in experiment [1] is -0.346; in experiment [2] it was -0.339 (inactive); in [3], -2.69 (inactive); in experiment [5], -0.437 (inactive); in [6], 0.577 (inactive); in experiment [7], 0.354 (inactive). Also, the z-score in experiment [8] is 0.683 (inactive); in [9], -1.7. The composite z-score in experiment [4] was 0.235 (inactive); in experiment [10] it was -0.111.
As for `CC(CCN1CCc2nc(-c3ccccc3)c(-c3ccccc3)cc2C1)=NO[C@@H](C)c1cc(-c2c(C)cc(C)cc2C)no1`, the z-score in experiment [1] was -0.377; in experiment [2], -1.7 (inactive); in experiment [3], 0.553 (inactive); in [5], -0.634 (inactive); in experiment [6] it was -0.482 (inactive); in experiment [7], -1.04 (inactive). In addition, the z-score was -1.01 (inactive) in experiment [8] and 0.812 in experiment [9]. Moreover, the composite z-score is -2.15 (inactive) in [4] and -0.209 in experiment [10].
`O=C(NN=C1C[C@@H](O)[C@@H](O)[C@@H]2[C@@H]3C(=O)N(c4ccc(F)cc4F)C(=O)[C@@H]3CC[C@H]12)OCc1ccccc1`: the z-score in experiment [1] was 2.08; in [2], -0.814 (inactive); in experiment [3], 1.23 (inactive); in [5], -0.258 (inactive); in [6], -1.35 (inactive); in [7] it was 0.574 (inactive). Besides, the results for the z-score in experiment [8] and in experiment [9] were 0.573 (inactive) and 0.86, respectively. Besides, the composite z-score in experiment [4] is -0.25 (inactive); in [10], -0.152.
On to `C[C@H]1CC[C@H]2C(=O)N[C@H](Cc3ccccc3)C(=O)N2[C@@H]1c1ccccc1`, for which the z-score in experiment [1] is -0.69; in [2] it was -0.512 (inactive); in experiment [3], -0.322 (inactive); in experiment [5], -0.327 (inactive); in experiment [6], 0.0033 (inactive); in [7], 0.718 (inactive). For the same compound, the z-score in experiment [8] was 0.295 (inactive); in experiment [9], -0.142. Besides, the composite z-score was 0.868 (inactive) in experiment [4] and -0.24 in [10].
Consider `COc1ccc(COC(=O)NN=C2C[C@@H](O)[C@@H](O)[C@@H]3[C@@H]4C(=O)N(Cc5ccc6c(c5)OCO6)C(=O)[C@@H]4CC[C@H]23)cc1`, for which the z-score is -0.318 in [1]; 0.321 (inactive) in [2]; -0.0139 (inactive) in experiment [3]; -0.273 (inactive) in [5]; 0.139 (inactive) in experiment [6]; 0.586 (inactive) in experiment [7]. The z-score in experiment [8] was 1.17 (inactive); in experiment [9] it was 0.18. Moreover, the composite z-score is -0.394 (inactive) in experiment [4] and 0.0498 in experiment [10].
Regarding `CCOC(=O)CCN1C(=O)[C@H]2[C@H]3[C@H](O)[C@H](O)CC(=NOCC=C(C)CCC=C(C)C)[C@H]3CC[C@H]2C1=O`, the z-score was -0.51 in experiment [1]; 0.398 (inactive) in experiment [2]; -0.524 (inactive) in experiment [3]; 0.128 (inactive) in experiment [5]; 0.0725 (inactive) in experiment [6]; 0.614 (inactive) in [7]. Moreover, the z-score was 0.846 (inactive) in experiment [8] and -0.764 in experiment [9]. In addition, the composite z-score is -0.0222 (inactive) in [4] and 0.0223 in [10].
On to `COC(=O)CC=C[C@@H](C)[C@@H](C=NOC(C)CN1CCCCc2nc(C)c(C)cc21)NS(=O)(=O)c1ccc(C)cc1` (stereo not given in full), for which the z-score is -0.194 in experiment [1]; 0.434 (inactive) in experiment [2]; -0.71 (inactive) in experiment [3]; 0.0525 (inactive) in [5]; -0.472 (inactive) in [6]; 0.424 (inactive) in [7]. The z-score is 0.607 (inactive) in [8] and 0.0077 in [9]. For the same compound, the composite z-score in experiment [4] is -0.069 (inactive); in experiment [10] it was -0.244.

Values taken from PubChem BioAssay.
